Screening results as filed in PubChem.
LGR2 antag: Drosophila LGR2 receptor signaling inhibition. inhibition, % at 9.99 µM. AID 720647. HEK293 LGR2, CRE-luciferase, bursicon-stimulated, 4 h. hit rate 0.35% among 380,000;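 active = drop in luminescence signal, shown as inhibition above about 50% in the replicate tests, limit read from the data, passing the limit was not always enough; inconclusive = probably only some replicates passing the limit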;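 note: agonist challenge used bursicon conditioned medium at about half maximal strength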
EBV LMP1 NFkB: Epstein-Barr LMP1 NF-kappaB reporter inhibition. hit rate 0.69% among 350,000. inhibition, % at 12.5 µM. LMP1-induced NF-kappaB luciferase reporter cells, luminescence. AID 504558; in the data active = inhibition above about 41%; inconclusive = no clear call, values can overlap the other calls;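 note: 0% = neutral control wells and 100% = reference inhibitor control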
Shn3 inh set2: inhibitors of Schnurri-3 3'UTR reporter in osteoblasts. Clone20 osteoblast Shn3 3'UTR firefly luciferase, 24 h. AID 588674. hit rate 0.52% among 360,000. inhibition, % at 12.5 µM;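 active = mean inhibition of at least 75% with every replicate also reaching 75%; inconclusive = mean inhibition at least 75% but some replicate below; inactive = mean inhibition below 75%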;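 note: 0% = median of neutral control wells and 100% = pilot-screen positive control compound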
PAX8 reporter: inhibitors of PAX8 transcriptional activity in RMG-I cells | AID 652154 | inhibition, % at 12.6 µM | hit rate 1.2% among 360,000 | RMG-I TPO-luciferase reporter, SteadyGlo, 24 h;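 active = mean replicate inhibition at least 60% with every replicate also reaching 60%; inconclusive = only one of the two criteria is met; inactive = mean below 60% and not all replicates reaching 60%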;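 note: luciferase light reporting Pax8 driven TPO promoter activity; plate controls were median of neutral control wells for no effect and mitoxantrone controls for full effect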
TRPM1 prom inh: reduces MITF-dependent TRPM1 promoter luciferase signal; SK-MEL-5 TRPM1 promoter luciferase, 24 h; inhibition, % at 12.5 µM; hit rate 0.83% among 330,000;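 active = mean inhibition across replicates of 60% or more, whatever share of single replicates reaches that level; inconclusive = some that reach 60%, reason not given; inactive = mean inhibition across replicates below 60%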
EWS-Fli block: EWS/Fli transcriptional activity inhibition | A673 NR0B1-luciferase reporter, viability-normalised | AID 651661 | hit rate 0.67% among 350,000 | inhibition, % at 12.6 µM;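 active = mean inhibition of at least 50% after viability correction, with every replicate also passing that limit; inconclusive = mean reaches 50% but only one of two replicates passes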;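 note: firefly luciferase signal divided by Alamar Blue viability fluorescence both relative to DMSO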
The depositor's hits bear a star; ? = inconclusive; · = not tested or not shown; ! = not active in a repeat. In the library only some 2.2% were active in any assay of this set; here they are far more common.

SMILES | LGR2 antag | EBV LMP1 NFkB | Shn3 inh set2 | PAX8 reporter | TRPM1 prom inh | EWS-Fli block
N#C/C(=N\Nc1cccc([N+](=O)[O-])c1)C(=O)c1ccc(Br)cc1 | 44 | 38 | 27 | 91* | 43 | 26
COc1ccc(C2NC(=S)NC3=C2CCCC3=C2SCCS2)cc1 (configuration not stated) | -5 | -23 | -267 | 102* | 84* | 63*
C[C@H](CO)N1C[C@H](C)[C@H](CN(C)CC2CCCCC2)OCCCC[C@H](C)Oc2ccc(NC(=O)Nc3ccccc3)cc2C1=O | 13 | · | · | 97* | · | 22
Cc1ccc(C2=NOC(=O)/C2=C\c2ccc(C)o2)cc1 | · | 1 | -30 | -3 | 26 | -5
N#C[C@H]1[C@H](c2ccc(C#CC3CCCC3)cc2)[C@@H](CO)N1C(=O)Nc1ccc(F)cc1 | 31 | · | · | 88* | · | 11
Cc1ccnc(NC(=O)c2cccc(NC(=O)c3ccc(Cl)c(Cl)c3)c2)c1 | -41 | 86* | -10 | -37 | -6 | -25
CCCN(C)C[C@@H]1Oc2ncc(-c3cccc(C#N)c3)cc2C(=O)N([C@H](C)CO)C[C@@H]1C | 16 | · | · | · | · | -1
CN(C)CCCN(C(=O)c1ccc(S(=O)(=O)N2CCCC2)cc1)c1nc2ccc(Br)cc2s1 | 4 | 4 | -21 | -65 | 83* | ·
COCC(=O)N(C)C[C@H]1Oc2cc(C#CCC3CCCC3)ccc2S(=O)(=O)N([C@@H](C)CO)C[C@@H]1C | 11 | · | · | 73* | · | 7
Cc1cc(Cl)n2nc(C)c(-c3ccc(Cl)cc3)c2n1 | · | 0 | 38 | 81* | 1 | 47
C[C@@H]1CN([C@@H](C)CO)C(=O)Cc2cc(NS(=O)(=O)c3ccc(Cl)cc3)ccc2O[C@@H]1CN(C)Cc1ccc(C(=O)O)cc1 | 10 | · | · | · | · | 3
COc1ccc2c3c([nH]c2c1)[C@@H](CO)N(C(=O)c1cccnc1)CC31CN(Cc2cccnc2)C1 | 7 | · | · | · | · | -13
O=C1C=CC(=C(c2ccc(O)cc2)c2ccc(O)cc2)C=C1 | 58*! | -45 | -23 | 106* | 83* | 18
O=C(O)c1cccc(COc2ccccc2Cl)c1 | 101* | 74* | 89* | · | 92* | 86*
COc1cc(OC)c2c(-c3cccc(-c4ccc(NC(C)=O)cc4)c3)cc(=O)oc2c1 | 4 | 2 | -8 | 79* | 20 | 46
COc1cccc(NC(=O)N[C@@H]2CC[C@@H](CC(=O)NCc3ccncn3)O[C@@H]2CO)c1 | 3 | · | · | 2 | · | -5
Cc1cccc(/C=C2/Sc3ccc(C(=O)NCCCN4CCOCC4)cc3NC2=O)c1 | 3 | -7 | -10 | 12 | -7 | 16
C[C@@H]1CCCCO[C@@H](CN(C)CC2CCCCC2)[C@H](C)CN([C@H](C)CO)C(=O)c2cc(NC(=O)Nc3ccccc3)ccc2O1 | 4 | · | · | 86* | · | 24
CCCCc1c(-c2ccccc2OC)ncn1Cc1ccccc1 | 11 | · | · | 24 | · | 13
C[C@@H]1CN([C@H](C)CO)C(=O)CCCn2cc(nn2)CO[C@@H]1CN(C)Cc1ccccc1C(F)(F)F | 2 | · | · | -4 | · | -4
CC1CCCCC1NC(=O)CN1C(=O)CSc2cc(S(=O)(=O)N3CCCCCC3)ccc21 (configuration not stated) | · | 6 | 10 | 85* | 4 | 0
COc1ccc(S(=O)(=O)Nc2cccc3c2O[C@@H](CN(C)CC2CC2)[C@H](C)CN([C@@H](C)CO)C3=O)cc1 | -11 | · | · | · | · | -10
O=C(CSCc1ccc([N+](=O)[O-])cc1)NC1CC1 | -11 | -1 | -6 | 4 | 10 | 83*
C[C@H](CO)N1C[C@H](C)[C@@H](CN(C)S(=O)(=O)c2ccc(F)cc2)Oc2cc(C#Cc3ccncc3)ccc2S1(=O)=O | -6 | · | · | · | · | -6
CCC(C)n1ncn(-c2ccc(N3CCN(c4ccc(OCC5COC(Cn6cncn6)(c6ccc(Cl)cc6Cl)O5)cc4)CC3)cc2)c1=O (configuration not stated) | -2 | 91* | 80 | 3 | 14 | 25
SMILES | LGR2 antag | EBV LMP1 NFkB | Shn3 inh set2 | PAX8 reporter | TRPM1 prom inh | EWS-Fli block
CCN1CCN(Cc2ccc(NC(=O)c3cc(NC(=O)c4ccc5n[nH]nc5c4)cc(OC)c3)cc2C(F)(F)F)CC1 | 5 | -18 | -27 | 4 | 2 | -15
O=C(CCS(=O)(=O)c1ccc(F)cc1)Nc1nc(-c2ccccn2)cs1 | 26 | 11 | 31 | 84* | 42 | 18
C=CCn1c(C)cc(C(=O)CSc2nc3ccccc3c(=O)[nH]2)c1C | · | -13 | 3 | -183 | -21 | ·
CC1=C(SCc2ccccc2)C(=O)c2ccccc2C1=O | 27 | -1 | 78 | 64* | 70* | 39
CCOc1ccc(/C=N/Nc2cc(N3CCOCC3)ncn2)c(O)c1 | 17 | 56* | 93* | 49 | · | 4
COC(=O)C1=C(C)N(Cc2ccc(C(F)(F)F)cc2)C(=NCc2ccc(OC)cc2)NC1c1cccc(Cl)c1 (configuration not stated) | · | · | · | 15 | · | -14
COc1ccc2cc3c(N)nn(C(=O)C4CCC(C(C)(C)C)CC4)c3nc2c1 (configuration not stated) | 12 | 75* | -4 | -13 | · | -6
O=C(Nc1ccccc1)C1Cc2c(-c3cccc(F)c3)ccnc2O1 (configuration not stated) | -22 | · | -6 | 3 | · | -8
C[C@@H]1CCCCO[C@H](CN(C)C(=O)C2CCCCC2)[C@H](C)CN([C@@H](C)CO)C(=O)c2cc(NS(=O)(=O)c3ccccc3)ccc2O1 | -2 | · | · | 21 | · | 21
Cn1c(/C(C#N)=C/c2cccc(O)c2)nc2ccccc21 | -65 | -4 | -54 | -20 | -15 | -4
CC1CCc2c(sc(NC(=O)CSc3ncn[nH]3)c2C#N)C1 (configuration not stated) | 9 | 28 | 50 | 26 | 62* | 64*
C[C@@H]1CN([C@@H](C)CO)C(=O)c2cc(NC(=O)Nc3ccc(F)cc3)ccc2O[C@@H]1CN(C)Cc1ccc(Oc2ccccc2)cc1 | -7 | -14 | ? | 75* | 14 | 10
O=C(C[C@H]1C=C[C@@H](NS(=O)(=O)c2ccc(F)cc2)[C@@H](CO)O1)NCCN1CCCCC1 | -5 | · | · | -10 | · | 4
COCCNC(=O)C[C@@H]1CC[C@H]2[C@@H](COc3ccc(NC(=O)C4CCOCC4)cc3C(=O)N2C)O1 | 7 | · | · | -2 | · | -5
C=CCN1C(=O)[C@@]2(O[C@@H](CCO)[C@H]([Si](C)(C)c3ccc(OC)cc3)[C@H]2C)c2ccccc21 | · | · | · | 66* | · | 19
COc1ccc(NC(=O)N(C)C[C@H]2OCCCC[C@@H](C)Oc3ccc(NC(=O)Nc4ccc(C(F)(F)F)cc4)cc3C(=O)N([C@@H](C)CO)C[C@@H]2C)cc1 | 10 | · | · | 77* | · | 7
